Screens: PubChem, several laboratories
This is a sample that favours compounds with a hit; in the whole collection about 0.97% have one here.
AGP1 TOR yeast: modulators of AGP1-GFP expression in yeast TOR pathway, primary screen, cell-based, multiplex flow cytometry, S. cerevisiae, MLPCN library; 3 h; GFP as percent of DMSO wells; GFP response vs DMSO, % at 10 µM; 320,000 compounds, 0.02% hits;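 active means GFP response relative to DMSO above a set limit, near screen average plus 3 SD, cut at about 150% in these data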;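 further: median GFP channel fluorescence of the gated AGP1 strain per well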
RPL19A TOR yeast: RPL19A-GFP expression modulators in yeast, primary screen, cell-based, S. cerevisiae, multiplex flow cytometry, MLPCN; S. cerevisiae RPL19A-GFP strain, 3 h; stronger effect = lower value; percent response vs DMSO, % at 10 µM; 330,000 compounds, 0.3% hits;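 active means percent response vs DMSO below 50%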;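 further: median channel GFP fluorescence of the barcoded RPL19A-GFP strain; lower means less RPL19A-GFP as with rapamycin TOR inhibition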
MEP2-GFP yeast: modulators of MEP2-GFP levels in yeast, primary screen, S. cerevisiae, multiplex flow cytometry, MLPCN library; S. cerevisiae MEP2-GFP strain, 3 h; 100% = DMSO control level; GFP response vs DMSO, % at 10 µM; 330,000 compounds, 0.51% hits; AID 2016, 2009;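 active means GFP response versus DMSO above a set limit, roughly screen mean plus 3 SD, cut at about 180% in these data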;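 further: median GFP fluorescence of the barcode-gated MEP2-GFP cells per well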
LAP4-GFP MLPCN: modulators of LAP4-GFP expression in yeast, primary screen, S. cerevisiae, multiplex flow cytometry, MLPCN library; 3 h; median GFP as percent of DMSO wells; GFP response vs DMSO, % at 10 µM; 320,000 compounds, 0.34% hits; AID 2023, 2009;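 active means GFP response vs DMSO above a set limit, about the screen mean plus 3 SD, cut at about 150% in these data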
GASC-1 inh: inhibitors of GASC-1 histone demethylase, primary screen, biochemical, fluorescence, DELFIA europium; GST-JMJD2C(1-420) H3K9me3 demethylation; inhibition, % at 2.35 µM; 330,000 compounds, 0.069% hits;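 active means more than half of a compound's replicate wells show inhibition beyond 50%, single wells judged on their own value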;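 further: signal counts dimethyl H3K9 product captured on neutravidin plate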
Target sequence (Q9H3R0 1-420 limits assumed): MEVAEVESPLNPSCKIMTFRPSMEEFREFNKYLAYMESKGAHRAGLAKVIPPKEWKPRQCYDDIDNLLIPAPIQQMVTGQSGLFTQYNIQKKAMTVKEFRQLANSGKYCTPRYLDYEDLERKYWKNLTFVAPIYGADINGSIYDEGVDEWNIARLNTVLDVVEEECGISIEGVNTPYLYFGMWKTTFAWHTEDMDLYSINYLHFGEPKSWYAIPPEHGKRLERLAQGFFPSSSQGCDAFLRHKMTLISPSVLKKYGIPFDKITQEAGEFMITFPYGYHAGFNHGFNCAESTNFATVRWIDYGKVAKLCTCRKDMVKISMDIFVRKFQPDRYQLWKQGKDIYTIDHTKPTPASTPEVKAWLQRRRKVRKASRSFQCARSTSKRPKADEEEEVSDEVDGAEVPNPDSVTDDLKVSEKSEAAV
CIT2-GFP yeast: modulators of CIT2-GFP expression in yeast, primary screen, S. cerevisiae, GFP fusion, multiplex flow cytometry, MLPCN library; 320,000 compounds, 0.065% hits; GFP response vs DMSO, % at 10 µM; S. cerevisiae CIT2-GFP strain, 3 h; 100 means same as DMSO wells;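 active means GFP response relative to DMSO above a set limit, near the screen mean plus 3 SD, cut at about 150% in these data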;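 further: ratio of well median GFP fluorescence to mean of DMSO wells on the plate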
LAP4-GFP pick2: LAP4-GFP expression modulators in yeast, confirmation, cell-based, second cherry pick, flow cytometry | shares compounds with LAP4-GFP MLPCN | S. cerevisiae LAP4-GFP strain, 3 h | GFP response vs DMSO, % at 10 µM | 590 compounds, 20% hits;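 active means GFP signal as percent of the solvent control above about 150%, meaning raised reporter expression, limit read from the data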
MEP2 cherry2: modulators of MEP2-GFP levels in yeast, confirmation, S. cerevisiae, flow cytometry GFP, second cherry picks; S. cerevisiae MEP2-GFP strain, 3 h; AID 2622, 2010; shares compounds with LAP4-GFP MLPCN; GFP response vs DMSO, % at 10 µM; 590 compounds, 10% hits;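 active means GFP signal above 150% of the solvent control wells, that is a rise of more than half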;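 further: median channel GFP fluorescence of all gated yeast cells per well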
RPL19A-GFP pick2: RPL19A-GFP modulators in TOR pathway yeast, confirmation, cell-based, S. cerevisiae, flow cytometry, second cherry pick; GFP response vs DMSO, % at 10 µM; shares compounds with LAP4-GFP MLPCN; S. cerevisiae RPL19A-GFP strain, 3 h; stronger effect = lower value; 100% means same as DMSO wells; 590 compounds, 3% hits;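 active means under 65% GFP response relative to DMSO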;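 further: median GFP channel fluorescence per well over the all cells gate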
CIT2-GFP pick2: modulators of CIT2-GFP expression in yeast, confirmation, flow cytometry, second cherry pick, single plex; shares compounds with LAP4-GFP MLPCN; S. cerevisiae CIT2-GFP strain, 3 h; DMSO control wells read 100%; GFP response vs DMSO, % at 10 µM; 590 compounds, 8% hits; AID 2624, 2010;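 active means GFP response vs DMSO above about 150%, limit read from the data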;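 further: median green fluorescence per well over all gated yeast cells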
AGP1-GFP pick2: AGP1-GFP expression modulators, hit retest, confirmation, cell-based, flow cytometry, S. cerevisiae, cherry pick set 2. shares compounds with LAP4-GFP MLPCN. S. cerevisiae AGP1-GFP strain, 3 h. percent response vs DMSO, % at 10 µM. AID 2643, 2010. 590 tested, under 10 active;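 active means over 150 percent of DMSO response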;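 further: median GFP channel fluorescence over all cells without mother daughter split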
Yeast autofluor: compound autofluorescence in yeast s288c, dose response, artefact control for yeast TOR pathway GFP screen, s288c strain. fluorescence change (kMESF span) at 33 µM. 610 tested, under 10 active. shares compounds with LAP4-GFP MLPCN. AID 2757, 2010. S. cerevisiae s288c, 520 nm autofluorescence, flow cytometry, 3 h; stronger effect = higher value; zero means same as solvent-only cells;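 active means fluorescence span over the dose series, or activity score, above about 33, limit read from the data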
Yeast autofl DR: autofluorescence of compounds in yeast s288c, dose response, artefact control for yeast TOR pathway GFP screen, primary hits, KU SAR, s288c parental; shares compounds with LAP4-GFP MLPCN; S. cerevisiae s288c parental, compound autofluorescence, flow cytometry, 3 h; fluorescence change (span) at 33 µM; 110 tested, under 10 active;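 active means fluorescence change span, or the activity score built from it, above 25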
TORC1 bypass gr: wild-type yeast growth inhibition sparing TORC1 bypass cells, mechanism study for yeast TOR pathway GFP screen, BY4741 wild type, TORC1 bypass strain. AID 504456, 2011. shares compounds with LAP4-GFP MLPCN. S. cerevisiae BY4741 spot growth rating, 48-72 h; stronger effect = lower value. 120 tested, under 10 active. growth rating (0-3) at 30 µM;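 active means growth rating at most 1 for wild type yeast while the TORC1 bypass strain still grows fully, rated 3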
Large screens that a line does not name were inactive (follow-up assays come after a bar, where shown); [ ] = another dose, or the depositor's remark.

O=c1[nH]c(-c2ccccn2)nc(C(F)(F)F)c1Br	LAP4-GFP MLPCN 242.2 | Yeast autofluor inactive
CNc1nc(N)c([N+](=O)[O-])c(Nc2cccc(F)c2)n1	MEP2-GFP yeast 338[may fluoresce green], CIT2-GFP yeast 274[may fluoresce green] | LAP4-GFP pick2 inactive | MEP2 cherry2 active | RPL19A-GFP pick2 inactive | CIT2-GFP pick2 350 | AGP1-GFP pick2 159 | Yeast autofluor inactive | Yeast autofl DR inactive | TORC1 bypass gr 1
O=C1C2CC=CCC2C(=O)N1Nc1ccccc1 (centres undefined)	none
O=C(/C=C/NCc1cccnc1)c1ccc(-c2ccccc2)cc1	none
CCc1noc(C)c1C(=O)Nc1nc2c(F)cc(F)cc2s1	LAP4-GFP MLPCN 163 | LAP4-GFP pick2 inactive | MEP2 cherry2 inactive | RPL19A-GFP pick2 inactive | CIT2-GFP pick2 inactive | AGP1-GFP pick2 inactive
CCOC(=O)c1nn(-c2ccc(OCC)cc2)c2nc(-c3ccco3)c(C#N)c(=O)n12	none | LAP4-GFP pick2 inactive | MEP2 cherry2 inactive | RPL19A-GFP pick2 inactive | CIT2-GFP pick2 inactive | AGP1-GFP pick2 inactive
COc1ccc(NC(=O)CC(C)=O)c(OC)c1	none (no result: AGP1 TOR yeast, RPL19A TOR yeast, MEP2-GFP yeast, LAP4-GFP MLPCN, CIT2-GFP yeast) | LAP4-GFP pick2 inactive | MEP2 cherry2 inactive | RPL19A-GFP pick2 inactive | CIT2-GFP pick2 inactive | AGP1-GFP pick2 inactive
CCCC(c1nnnn1CC(=O)OCC)N(Cc1cc2ccc(C)cc2[nH]c1=O)C1CCCC1 (centres undefined)	none
CCc1ccc(C2=NN(S(C)(=O)=O)C(c3cccs3)C2)cc1 (centres undefined)	MEP2-GFP yeast 378.1, LAP4-GFP MLPCN 257.6, CIT2-GFP yeast 230.4 | LAP4-GFP pick2 252.5 | MEP2 cherry2 483.8 | RPL19A-GFP pick2 inactive | CIT2-GFP pick2 383.8 | AGP1-GFP pick2 inactive
CCOC(=O)c1cnc(Cc2ccccc2)[nH]c1=O	none
COc1ccc(N2CCN(C(CNC(=O)C3CCCCC3)c3ccco3)CC2)cc1 (centres undefined)	none
Cc1c(Cc2ccccc2)c(NCCN(C)C)n2c(nc3ccccc32)c1C#N	LAP4-GFP MLPCN 198 | Yeast autofluor inactive
Oc1c(C(Nc2cccc(C(F)(F)F)c2)c2ccncc2)ccc2cccnc12 (centres undefined)	LAP4-GFP MLPCN 170.0 | Yeast autofluor inactive
Nc1nc(N)c2nc(CNc3ccc(C(=O)NC(CCC(=O)O)C(=O)O)cc3)cnc2n1 (centres undefined)	LAP4-GFP MLPCN 299 | LAP4-GFP pick2 327 | MEP2 cherry2 218 | RPL19A-GFP pick2 inactive | CIT2-GFP pick2 157 | AGP1-GFP pick2 inactive | Yeast autofluor inactive
CCc1ccc(S(=O)(=O)N2CCN(C(=O)C3CCN(C(C)=O)CC3)CC2)cc1	none
O=C1N/C(=C/c2ccc(N3CCCC3)cc2)C(=O)N1c1ccccc1	none
Cc1cccc(CNC(=O)c2cc(S(=O)(=O)N3CCOCC3)cn2C)c1	none
O=[N+]([O-])c1ccc(O)c(/C=N/Nc2ccccn2)c1	LAP4-GFP MLPCN 237 | LAP4-GFP pick2 284 | MEP2 cherry2 180 | RPL19A-GFP pick2 inactive | CIT2-GFP pick2 inactive | AGP1-GFP pick2 inactive | Yeast autofluor inactive
O=C1c2ccccc2NC(c2ccccc2O)N1O (centres undefined)	none
Cc1cc(-c2ccco2)c(C#N)c2nc3ccccc3n12	none | LAP4-GFP pick2 inactive | MEP2 cherry2 inactive | RPL19A-GFP pick2 inactive | CIT2-GFP pick2 inactive | AGP1-GFP pick2 inactive
Nc1nc(Nc2cccc(F)c2)nc(Nc2cccc(F)c2)c1[N+](=O)[O-]	none (no result: AGP1 TOR yeast, RPL19A TOR yeast, MEP2-GFP yeast, LAP4-GFP MLPCN, GASC-1 inh, CIT2-GFP yeast) | Yeast autofl DR inactive | TORC1 bypass gr inactive
N=C1/C(=C\c2coc3ccccc3c2=O)C(=O)N=C2SC(c3ccncc3)=NN12	none | LAP4-GFP pick2 inactive | MEP2 cherry2 inactive | RPL19A-GFP pick2 inactive | CIT2-GFP pick2 163 | AGP1-GFP pick2 inactive | Yeast autofluor inactive
Nc1nc(Nc2ccccc2)nc(Nc2cccc(F)c2)c1[N+](=O)[O-]	none (no result: AGP1 TOR yeast, RPL19A TOR yeast, MEP2-GFP yeast, LAP4-GFP MLPCN, GASC-1 inh, CIT2-GFP yeast) | Yeast autofl DR inactive | TORC1 bypass gr inactive
COc1cc(C(=O)NCc2nnc(SCC(=O)Nc3nccs3)o2)cc(OC)c1OC	none | LAP4-GFP pick2 inactive | MEP2 cherry2 inactive | RPL19A-GFP pick2 inactive | CIT2-GFP pick2 inactive | AGP1-GFP pick2 inactive
COc1ccc(C2=CC(=O)N(Nc3ccccc3)C2=O)cc1	LAP4-GFP MLPCN 232 | Yeast autofluor inactive
Cc1ccc(NN2C(=O)C=CC2=O)cc1	none
CNc1nc(N)c([N+](=O)[O-])c(Nc2cccc(Cl)c2)n1	none | Yeast autofl DR inactive | TORC1 bypass gr inactive
Cn1ncc2c(O/N=C(\N)c3ccc(C(C)(C)C)cc3)ncnc21	LAP4-GFP MLPCN 188 | Yeast autofluor inactive
CN(Cc1ccccc1)S(=O)(=O)c1ccc(OCC(=O)NCc2ccccn2)cc1	none
CCn1nc(C)c(CN2CCC(n3nccc3NC(=O)Cc3ccccc3)CC2)c1C	none (no result: CIT2-GFP yeast)
O=C(Nc1cccc(N=Cc2cc(Br)cc(Br)c2O)c1)c1ccco1	LAP4-GFP MLPCN 190 | LAP4-GFP pick2 inactive | MEP2 cherry2 inactive | RPL19A-GFP pick2 inactive | CIT2-GFP pick2 inactive | AGP1-GFP pick2 inactive
